Data published in PubChem BioAssay (EPA / NIEHS).
Results filed as inconclusive are left out. Activity calls are given as the source filed them. Rule for the calls: active = hit-call score of the fitted dose curve at least 0.9, where 1 is the maximum; inconclusive = response in the unintended direction; inactive = score below 0.9.

What was measured:
[1] = target: Cellular tumor antigen p53 (Homo sapiens) (UniProt P04637); experiment: TOX21_p53_BLA_p3_ratio: Tox21 HCT-116 p53 Agonism Beta-lactamase Assay, Ratio, Phase 3 (AID 2283596)
Chain of Cellular tumor antigen p53 (Homo sapiens) (P04637 whole entry, looked up): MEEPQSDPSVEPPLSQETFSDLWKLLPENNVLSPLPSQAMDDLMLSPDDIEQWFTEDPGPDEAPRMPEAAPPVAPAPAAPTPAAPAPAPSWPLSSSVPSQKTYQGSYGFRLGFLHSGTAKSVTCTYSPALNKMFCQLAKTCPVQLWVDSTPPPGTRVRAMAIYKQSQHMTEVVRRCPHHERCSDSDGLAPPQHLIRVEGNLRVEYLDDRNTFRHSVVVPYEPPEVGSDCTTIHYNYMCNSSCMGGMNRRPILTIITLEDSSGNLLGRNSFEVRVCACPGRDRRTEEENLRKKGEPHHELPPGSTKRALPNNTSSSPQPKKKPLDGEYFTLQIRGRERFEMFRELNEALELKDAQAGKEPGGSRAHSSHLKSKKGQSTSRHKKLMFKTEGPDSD
In short: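 Cells were seeded at 4000/well, rested 5 h at 37C, then dosed with DMSO compound solutions (217-fold dilution) for 16 h. CCF4-AM substrate was loaded for 2 h at room temperature, and the 460/530 nm emission ratio was fitted for gain of signal versus DMSO.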

[2] = target: Cellular tumor antigen p53 (Homo sapiens) (UniProt P04637); experiment: TOX21_p53_BLA_p5_ratio: Tox21 HCT-116 p53 Agonism Beta-lactamase Assay, Ratio, Phase 5 (AID 2283599)
In short: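 HCT-116 cells carrying a p53-inducible beta-lactamase reporter were seeded at 4000 cells/well and dosed after 5 h with compound in DMSO (217-fold dilution). After 16 h at 37C, CCF4-AM substrate was added for 2 h, and the 460/530 nm emission ratio was scored as gain-of-signal versus DMSO.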

[3] = TOX21_p53_BLA_p4_viability: Viability Assessment in the Tox21 HCT-116 p53 Agonism Beta-lactamase Assay, Phase 4 (AID 2283597);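 note: hits lower the luminescence signal meaning cytotoxicity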
In short: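 4000 HCT116 cells per well; 5 h attachment; compounds from DMSO, 217-fold dilution; 16 h at 37C. Then CCF4-AM, 2 h RT, followed by CellTiter-Glo, 30 min RT, luminescence. Decrease = cytotoxicity.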

[4] = TOX21_p53_BLA_p5_viability: Viability Assessment in the Tox21 HCT-116 p53 Agonism Beta-lactamase Assay, Phase 5 (AID 2283600)
In short: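 Decreased CellTiter-Glo luminescence denotes lost viability. Exposure: 16 h at 37C, 5% CO2, with compounds from DMSO stocks diluted 217-fold in wells of 4000 cells.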

[5] = target: Cellular tumor antigen p53 (Homo sapiens) (UniProt P04637); experiment: TOX21_p53_BLA_p4_ratio: Tox21 HCT-116 p53 Agonism Beta-lactamase Assay, Ratio, Phase 4 (AID 2283601)
In short: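 HCT116 cells carrying an inducible beta-lactamase reporter were plated at 4000 cells/well, rested 5 h, then exposed to compounds in DMSO (217-fold dilution) for 16 h at 37C. CCF4-AM substrate was loaded 2 h at room temperature; 460/530 nm emission ratio scored gain-of-signal versus DMSO.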

Measured: outcome

C=CC(=O)OCCOCCOC(=O)C=C
inactive: [1] | [2]

CC(C)(O/N=C(\C(=O)N[C@@H]1C(=O)N2C(C(=O)[O-])=C(C[n+]3ccccc3)CS[C@H]12)c1csc(N)n1)C(=O)O
inactive: all assays above

O=C1CCN(c2ccccc2)N1
inactive: [1] | [3] | [4]

Cl.Cl.N.N.[Cl-].[Cl-].[Pt+2]
inactive: [1] | [2]

Nc1ccc(N=Nc2ccc(N)cc2)cc1
inactive: [1] | [2]

C[C@H]1NCc2cc(-c3ccc4c(=O)c(C(=O)O)cn(C5CC5)c4c3OC(F)F)ccc21
inactive: [1] | [2] | [4]

O=C(O)C(O)[C@H](O)[C@@H](O)[C@H](O)[C@H](O)CO (stereo partly specified)
inactive: all assays above

CC(C)(C)c1ccc(C=O)cc1
inactive: [1] | [2] | [4]

CCN(CC)CCNC(=O)c1cc(S(C)(=O)=O)ccc1OC
inactive: all assays above

Cn1nnnc1SCC1=C(C(=O)O)N2C(=O)[C@@H](NC(=O)[C@H](O)c3ccccc3)[C@H]2SC1
inactive: all assays above

CC(=O)Oc1cc(C(F)(F)F)ccc1C(=O)O
inactive: all assays above

CC[C@H]1OC(=O)C[C@@H](O)[C@H](C)[C@@H](O[C@@H]2O[C@H](C)[C@@H](O)[C@H](N(C)C)[C@H]2O)[C@@H](CCN2C[C@H](C)C[C@H](C)C2)C[C@@H](C)C(=O)/C=C/C(C)=C/[C@@H]1CO[C@@H]1O[C@H](C)[C@@H](O)[C@@H](OC)[C@H]1OC
inactive: [1] | [2] | [4]

O=C(CCN1CCN(CCO)CC1)N1c2ccccc2Sc2ccc(C(F)(F)F)cc21
not listed: [4]
inactive: all other assays above

Nc1ccc(C(=O)O)c(O)c1
inactive: all assays above

C/C(=C\C(=O)OCCCCCCCCC(=O)O)C[C@@H]1OC[C@H](C[C@@H]2O[C@H]2[C@@H](C)[C@H](C)O)[C@@H](O)[C@H]1O
inactive: all assays above

O=C1CCCc2ccccc21
inactive: all assays above

O=C1NC(=O)c2cc([N+](=O)[O-])ccc21
inactive: all assays above

O=C(c1ccc2c(c1)C(=O)OC2=O)c1ccc2c(c1)C(=O)OC2=O
not listed: [4]
inactive: all other assays above

CC1(C)CO[C@@H](CC(=O)O)CN1
not listed: [4]
inactive: all other assays above

Cc1ccnc2c1NC(=O)c1cccnc1N2C1CC1
inactive: all assays above

CCN(CCCc1ccccc1)CCCc1ccccc1
not listed: [2]
inactive: all other assays above

CCCCCC/C=C/C(=O)OC
inactive: [1] | [2]
